The source of these data is the supplement of paper PMC6555819.

This test deals with VDR:RXRa (NR concentration 270 nM, RXRa partner concentration 90 nM). Description: PBM binding z-score (relative to random genomic background probes); higher = stronger binding; sequences stand for … in GC…GCGATTGACAGCGTAGAATGAAGG
How it is done:
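Protein-binding microarray (Agilent 4x180K custom design, double-stranded 60-nt probes: 5' GC cap, 34-nt variable region, 24-nt constant primer region; full probe sequence given). Purified or IVT nuclear receptor:RXRα heterodimers (3:1 NR:RXRα, mostly 270:90 nM) or homodimers were incubated for 1 h in PBS with 2% milk and no ligand, then detected with Alexa488 antibodies. Fluorescence from o1-orientation probes (~5 replicates averaged) was converted to z-scores against 500 random hg19 background probes. Variable regions are seed direct-repeat (DR0–DR5) sites, all their single-nucleotide variants and half-site ablations.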
For GCTGCTAGGTGAACTGATGGTCAGCTAAAGCTCG, the PBM binding z-score was -0.124.

In turn, TCATATAGGTAGATGCTAGGTGAAAGTCCGATCT showed a PBM binding z-score of 0.638. Under CGAACGAGGGCAGGAGTTGATAGCAAATGCCGAT stands -0.167. CAGGCTAGGTCAGGGCCAGTATAGGAGGAACGTT registered a PBM binding z-score of 0.258. Under TCTTGTATATCAGCAGGTTAAGAAAGCTGGCCAA stands 0.851.

In turn, AGAACGAGGGCAATGAGTTGATACCACGGGTGGC gave a PBM binding z-score of 5.25. As to AGTCAAAGCTCACTAGGTAACGTAAGATTCAGCT, the PBM binding z-score was -0.551. As to TCGAGTAGGTTAGGGGCATTCGGAATGGCGTCGA, the PBM binding z-score was 0.55. For the sequence TCTTGTAGATGAAGCAGGTTAAGAAAGCCTGAGT, the PBM binding z-score turned out to be 0.456. For the sequence ATCGAAAGGTCGAATGTGAGTATACCCACCCGAA, the PBM binding z-score was determined as 2.84. In turn, GCTAGTTGGTCACTAAAAGGTCACACACCGGTCG had a PBM binding z-score of 4.17. Under ATCTCTAGGTAATCAAGTTCAGTGAATGCCGAAC stands 4.21; under CCTACTGGGCCATTCAGAGGTCATGGATCATATG, 3.92; under GCTAGCAGCCCATTTGGGTCACTCAATGACGGGC, -0.389. Under CCGACTGGGGCAAAGGTTACCATACTCAGTACGA stands 1.68; under TCATATAGTTAAAGGTGAAAGTCGAACGATATGA, 1.2. With CCTTACGGGTCACTGACAGGTTATCGCATTTGGA, the PBM binding z-score came to 3.85.

CCTACTGGGCCAAAGGTCATTGAATCCAATGCTC had a PBM binding z-score of 4.86.

Take TGTCAAAGTTCAAAGGTAAAGTAAGTATCCACAC: the PBM binding z-score turned out to be 4.88. GGAAGGAGGGCAAGTTGATAGCAGAGTTTGATGG displayed a PBM binding z-score of 0.934. Under ACTAGCAGGCCAAGTTGGGGTCACTCAAACAAAG stands 4.77.

Sequence GATACAGGGTCAGCTAGAGGCAAGAGTATGGAAA had a PBM binding z-score of 2.63.

For CAAACTGGGTCACGAAAGGTCAAAGTCGAATGAC, the PBM binding z-score is 6.96. Under TCTACAGGGTCAAAGGCCAGAGTACGAATGTCGA stands 4.56; under CAGACTGGGGCAGAAAGGTTACCATACCATCCGG, 1.44; under ATACCAAGGTGATCGTGAGGTGGTTGATACTAAC, -0.0231. AGAATGAGGTAACCAAAGATCAGGGAAACGCTTG: the PBM binding z-score was -0.129.

On to TCGAGTTGGTCAAAGGTCACACACTCGAAATGCG, for which the PBM binding z-score stood at 5.56. Under TCTAGTTGCTCAAAGGTCACACACTCGAAATGCG stands 4.77; under ACAGACTGGTGATGAAGGTAACTCAGGCTATCAT, -0.35. Under CGAACTAGGTCAGAACAGGACAGTGAAGGATGAT stands 0.634; under TCGAGTAGGTTACCAATGAGGCATTCAGCTTTCT, -0.192. Take ACTATTAGTTGAGACGCGGGCAACCGATAGGTTG: the PBM binding z-score was -0.235. Regarding CCGACTGGGGCAGAAAAGTTACCATACCATCCGG, the PBM binding z-score is -0.576. Under ATACTAAGGTGATCGTGAGGTCGTTGATACTAAC stands 3.72.

AAAGACAGGTGATGAAGGTAACTCAGGCTATCAT displayed a PBM binding z-score of 0.521. In the case of TGAATGAGTTTATAAGATCAGGGAACGTTGCAAA, the PBM binding z-score amounted to 1.26.

With ACAGACAGGTCATGAAGGTAACTCAGGCTATCAT, the PBM binding z-score turned out to be 4.55.

TCTTGTCGATCAACAGGAGGTTAAGAAAGATCGA registered a PBM binding z-score of 0.427.

Sequence CAAACTAGGTCACCGGAAGGTCAAAGTGCGCATG yielded a PBM binding z-score of 6.18.
